# Reference: ChEMBL document CHEMBL4303122, “Identification of potential treatments for COVID-19 through artificial intelligence-enabled phenomic analysis of human cells infected with SARS-CoV-2” (2020)
# The full ranking holds about 1,600 compounds; the median of “Hit score” is about 0.13, and the highest 2% start at about 0.46. This is one part of a sample in which the highest values are shown more often than they occur.
# Tested on: SARS-CoV-2
# Assay: Antiviral activity against SARS-CoV-2 (USA-WA1/2020 strain) measured by imaging in HRCE cells at MOI 0.4 after 96 hrs (reported as hit score from 0-1 for on-disease vs off-disease activity: scores >0.6 considered hits)
# Format: functional, Homo sapiens
row,SMILES,Hit score
1,C=C1/C(=C\C=C2/CCC[C@]3(C)[C@@H]([C@H](C)/C=C/[C@@H](O)C4CC4)CC[C@@H]23)C[C@@H](O)C[C@@H]1O [CALCIPOTRIENE],0.6212
2,CCc1cc2c(cc1CC)CC(NC[C@H](O)c1ccc(O)c3[nH]c(=O)ccc13)C2 [INDACATEROL],-0.2891
3,C[C@@H]1C[C@H]2[C@@H]3CCC4=CC(=O)C=C[C@]4(C)[C@@]3(F)[C@@H](O)C[C@]2(C)[C@@]1(O)C(=O)COP(=O)([O-])[O-].[Na+].[Na+] [DEXAMETHASONE SODIUM PHOSPHATE],0.2627
4,Cc1ccccc1C(=O)Nc1ccc(C(=O)N2CCCC(N(C)C)c3ccccc32)cc1 (stereo not drawn) [MOZAVAPTAN],0.1836
5,CCc1cc(/C(C)=N/OCc2ccc(C3CCCCC3)c(C(F)(F)F)c2)ccc1CN1CC(C(=O)O)C1 [SIPONIMOD],-0.1293
6,Cc1ccc(NC(=O)c2ccc(CN3CCN(C)CC3)cc2)cc1Nc1nccc(-c2cccnc2)n1 [IMATINIB],0.06765
7,COc1cccc(N2CCN(C3=Nc4c(F)cccc4[C@H](CC(=O)O)N3c3cc(C(F)(F)F)ccc3OC)CC2)c1 [LETERMOVIR],0.3651
8,CCCCCC(=O)O[C@]1(C(C)=O)CC[C@H]2[C@@H]3CCC4=CC(=O)CC[C@]4(C)[C@H]3CC[C@@]21C [HYDROXYPROGESTERONE CAPROATE],0.1371
9,NC(=O)[C@@H]1CC[C@@H]2CN1C(=O)N2OS(=O)(=O)[O-].[Na+] [AVIBACTAM SODIUM],0.2969
10,N#Cc1c(N2C[C@@H]3NCCO[C@H]3C2)c(F)cc2c(=O)c(C(=O)O)cn(C3CC3)c12 [FINAFLOXACIN],0.04952
11,CC(C)NCC(O)COc1cccc2[nH]ccc12 (stereo not drawn) [PINDOLOL],0.3758
12,CC(C)(O)CNc1nc(Nc2ccnc(C(F)(F)F)c2)nc(-c2cccc(C(F)(F)F)n2)n1 [ENASIDENIB],0.1439
13,CC(=O)[C@@]1(O)CC[C@H]2[C@@H]3CCC4=CC(=O)CCC4=C3[C@@H](c3ccc(N(C)C)cc3)C[C@@]21C [ULIPRISTAL],0.1448
14,CC[C@@H]1/C=C(\C)C[C@H](C)C[C@H](OC)[C@H]2O[C@@](O)(C(=O)C(=O)N3CCCC[C@H]3C(=O)O[C@H](/C(C)=C/[C@@H]3CC[C@H](Cl)[C@H](OC)C3)[C@H](C)[C@@H](O)CC1=O)[C@H](C)C[C@@H]2OC [PIMECROLIMUS],0.2951
15,CC(C)(C)NCC(O)c1cc(Cl)c(N)c(Cl)c1 (stereo not drawn) [CLENBUTEROL],-0.07437
16,COc1cc(Nc2ncc(F)c(Nc3ccc4c(n3)NC(=O)C(C)(C)O4)n2)cc(OC)c1OC [R-406],0.1646
17,COC(=O)C[C@](O)(CCC(C)(C)O)C(=O)O[C@@H]1C(OC)=C[C@]23CCCN2CCc2cc4c(cc2[C@H]13)OCO4 [HARRINGTONINE],0.07403
18,N#Cc1ccnc(N2C(=O)CC[C@H]2C(=O)N(c2cncc(F)c2)[C@H](C(=O)NC2CC(F)(F)C2)c2ccccc2Cl)c1 [IVOSIDENIB],0.2722
19,Cc1ccc(C(=O)Nc2ccc(CN3CCN(C)CC3)c(C(F)(F)F)c2)cc1C#Cc1cnc2cccnn12 [PONATINIB],0.5086
20,CCCCCCCCCCCC(=O)OCC(O)CO (stereo not drawn) [GLYCEROL MONOLAURATE],0.1728
21,CO/N=C(\C(=O)N[C@@H]1C(=O)N2C(C(=O)O)=C(CSc3nnnn3C)CS[C@H]12)c1csc(N)n1 [CEFMENOXIME],0.1641
22,COc1ccc2c3c1O[C@H]1C[C@@H](O)C=C[C@@]31CCN(C)C2 [GALANTAMINE],0.2532
23,CNC(=O)c1cccc(NC(=O)N2CCC(Oc3ccccc3Cl)CC2)c1,0.1005

row,SMILES,Hit score
1,CO[C@@]1(NC(=O)CSC[C@@H](N)C(=O)O)C(=O)N2C(C(=O)O)=C(CSc3nnnn3C)CS[C@@H]21 [CEFMINOX],0.1316
2,COc1ccccc1OCCNCC(O)COc1cccc2[nH]c3ccccc3c12 (stereo not drawn) [CARVEDILOL],0.5244
3,COc1ccc(C(=O)N2CCN(c3ccc4c(c3)CCC(=O)N4)CC2)cc1OC [VESNARINONE],0.09463
4,CC(=O)[C@@]1(O)CC[C@H]2[C@@H]3C[C@H](C)C4=CC(=O)CC[C@]4(C)[C@H]3CC[C@@]21C,0.2069
5,CC(C)OC(=O)CCC/C=C\C[C@@H]1[C@@H](CC[C@@H](O)CCc2ccccc2)[C@H](O)C[C@@H]1O [LATANOPROST],0.04489
6,O=C1NC(c2ccccc2)(c2ccccc2)C(=O)N1COP(=O)(O)O [FOSPHENYTOIN],-0.01075
7,C[C@H](C(=O)O)c1ccc(-c2ccccc2)c(F)c1 [ESFLURBIPROFEN],0.1907
8,CC1(C)O[C@@H]2[C@@H](CO[C@@]3(COS(N)(=O)=O)OC(C)(C)O[C@@H]23)O1 [TOPIRAMATE],0.1748
9,CC1(C)C(/C=C/C=C/C=C/C=C2\N(CCCCS(=O)(=O)[O-])c3ccc4ccccc4c3C2(C)C)=[N+](CCCCS(=O)(=O)[O-])c2ccc3ccccc3c21.[Na+] [INDOCYANINE GREEN],0.2338
10,CC(C)NC[C@@H](O)COc1cccc2ccccc12 [DEXPROPRANOLOL],0.4686
11,N[C@@H](CCN[C@@H](CCN1CC[C@H]1C(=O)O)C(=O)O)C(=O)O,0.1041
12,CC(C)OC(=O)[C@H](C)N[P@](=O)(OC[C@H]1O[C@@H](n2ccc(=O)[nH]c2=O)[C@](C)(F)[C@@H]1O)Oc1ccccc1 [SOFOSBUVIR],0.2045
13,CO[C@@]1(NC(=O)C2SC(=C(C(N)=O)C(=O)O)S2)C(=O)N2C(C(=O)O)=C(CSc3nnnn3C)CS[C@@H]21 (stereo partly drawn) [CEFOTETAN],0.1396
14,CCN(CC)C(=O)Nc1ccc(OCC(O)CNC(C)(C)C)c(C(C)=O)c1 (stereo not drawn) [CELIPROLOL],0.5089
15,OC(CCN1CCCCC1)(c1ccccc1)C1CCCCC1 (stereo not drawn) [TRIHEXYPHENIDYL],0.4673
16,CCCCc1nc(C)c(CC(=S)N(C)C)c(=O)n1Cc1ccc(-c2ccccc2-c2nnn[nH]2)cc1,0.1262
17,CC(C)NCC(O)COc1cccc2[nH]c3ccccc3c12 (stereo not drawn) [CARAZOLOL],0.4815
18,O=C(Nc1ccc(Cl)cc1)Nc1ccc(Cl)c(Cl)c1 [TRICLOCARBAN],0.4616
19,O=C(CNc1cccc(Cl)c1)NC1CCCN(c2ncnc3[nH]ccc23)C1 (stereo not drawn),0.1071
20,CC(C)Cc1ccc(C(C)C(=O)OCc2ccccn2)cc1 (stereo not drawn) [IBUPROFEN PICONOL],0.1126
21,C#C[C@]1(O)CC[C@H]2[C@@H]3CCC4=CC(=O)CC[C@@H]4[C@H]3CC[C@@]21C [NORETHINDRONE],0.1388
22,CC(C)NC[C@H](O)COc1ccc(CCOCC2CC2)cc1 [LEVOBETAXOLOL],0.4949
23,O=C(C[S+]([O-])Cc1ccco1)NC/C=C\COc1cc(CN2CCCCC2)ccn1 (stereo not drawn) [LAFUTIDINE],0.2245

row,SMILES,Hit score
1,COc1cccc(Nc2c(C(N)=O)cnc3c(C)cc(S(=O)(=O)c4cccc(C(=O)N(C)C)c4)cc23)c1 [GSK-256066],-0.006373
2,O=C(O)c1ccccc1C(=O)Nc1ccc(S(=O)(=O)Nc2nccs2)cc1 [PHTHALYLSULFATHIAZOLE],0.0541
3,COc1ccc2c(c1)c(CC(=O)OCC(C(=O)O)c1ccccc1)c(C)n2C(=O)c1ccc(Cl)cc1 (stereo not drawn),0.05914
4,OC(CCN1CCCC1)(c1ccccc1)C1CCCCC1 (stereo not drawn) [PROCYCLIDINE],0.2175
5,CN[C@@H](C)[C@H](O)c1ccccc1.Cl [EPHEDRINE HYDROCHLORIDE],0.3718
6,NS(=O)(=O)c1cc(-c2nnn[nH]2)c(NCc2cccs2)cc1Cl [AZOSEMIDE],0.09549
7,CC(SC(=O)c1cccs1)C(=O)NCC(=O)O (stereo not drawn) [STEPRONIN],0.2404
8,CC1(C)S[C@@H]2[C@H](NC(=O)[C@H](N)c3ccc(O)cc3)C(=O)N2[C@H]1C(=O)[O-].[Na+] [AMOXICILLIN SODIUM],0.05468
9,NCCCC[C@H](N)C(=O)O.N[C@@H](CSCC(=O)O)C(=O)O.O,0.1749
10,CCn1c(=O)c2c(nc(/C=C/c3ccc(OC)c(OC)c3)n2C)n(CC)c1=O [ISTRADEFYLLINE],0.1372
11,CO[C@H]1C[C@@H]2CC[C@@H](C)[C@@](O)(O2)C(=O)C(=O)N2CCCC[C@H]2C(=O)O[C@H]([C@H](C)C[C@@H]2CC[C@@H](OCCO)[C@H](OC)C2)CC(=O)[C@H](C)/C=C(\C)[C@@H](O)[C@@H](OC)C(=O)[C@H](C)C[C@H](C)/C=C/C=C/C=C/1C [EVEROLIMUS],0.4984
12,CC(C)NCC(O)COc1ccc(CCOCC2CC2)cc1 (stereo not drawn) [BETAXOLOL],0.2742
13,COc1cc([C@@H]2c3cc4c(cc3[C@@H](O[C@@H]3O[C@@H]5CO[C@@H](C)O[C@H]5[C@H](O)[C@H]3O)[C@H]3COC(=O)[C@H]23)OCO4)cc(OC)c1OP(=O)(O)O [ETOPOSIDE PHOSPHATE],0.05858
14,C[C@]12C=CC(=O)N[C@@H]1CC[C@@H]1[C@@H]2CC[C@]2(C)[C@@H](C(=O)Nc3cc(C(F)(F)F)ccc3C(F)(F)F)CC[C@@H]12 [DUTASTERIDE],0.3162
15,Cc1ccc(Cl)c(OCC(O)CNC(C)(C)C)c1 (stereo not drawn) [BUPRANOLOL],0.4669
16,C=CC(=O)Nc1cccc(Oc2nc(Nc3ccc(N4CCN(C)CC4)cc3)nc3ccsc23)c1 [OLMUTINIB],0.2407
17,C[C@]12CC[C@H]3[C@@H](CC[C@@]45O[C@@H]4C(O)=C(C#N)C[C@]35C)[C@@H]1CC[C@@H]2O [TRILOSTANE],0.3178
18,OC[C@H]1OC(O)[C@H](O)[C@@H](O)[C@@H]1O (stereo partly drawn) [DEXTROSE],0.07162
19,CCCC(CCC)C(=O)O.CCCC(CCC)C(=O)[O-].[Na+] [DIVALPROEX SODIUM],0.2277
20,CC(C)(C)NC[C@H](O)COc1nsnc1N1CCOCC1 [TIMOLOL],0.174
21,C=C1c2c(Cl)ccc(O)c2C(=O)C2=C(O)[C@]3(O)C(=O)C(C(N)=O)=C(O)[C@@H](N(C)C)[C@@H]3[C@@H](O)[C@H]12.O=C(O)c1cc(S(=O)(=O)O)ccc1O [MECLOCYCLINE SULFOSALICYLATE],0.1338
22,O=C(O)c1ccc2c(c1)nc(Nc1cccc(Cl)c1)c1ccncc12 [SILMITASERTIB],0.7608
